PubChem BioAssay
Values without a mark were called inactive. The rule behind the calls is not given here.

target: Pantothenate synthetase (Mycobacterium tuberculosis (strain ATCC 25618 / H37Rv)) (UniProt P9WIL5); assay: Recombinant Mtb pantothenate synthetase (PanC) inhibitors, coupled enzyme, confirmatory (AID 375); conditions: coupled enzyme assay; at 10 µM, stronger effect = higher value;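 note: 0% = full reaction with vehicle and 100% = no enzyme background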
Sequence (P9WIL5 whole entry, looked up): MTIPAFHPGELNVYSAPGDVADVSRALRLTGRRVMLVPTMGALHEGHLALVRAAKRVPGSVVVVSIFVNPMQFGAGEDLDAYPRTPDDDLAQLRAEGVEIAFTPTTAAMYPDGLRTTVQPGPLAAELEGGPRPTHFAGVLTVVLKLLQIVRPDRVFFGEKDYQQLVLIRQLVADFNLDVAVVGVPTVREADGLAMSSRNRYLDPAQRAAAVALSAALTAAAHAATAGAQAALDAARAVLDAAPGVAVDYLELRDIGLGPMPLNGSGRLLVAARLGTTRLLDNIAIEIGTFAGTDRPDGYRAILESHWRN

| SMILES | inhibition [%] |
| --- | --- |
| Nc1ccc(S(=O)(=O)c2cccc(N)c2)cc1 | 8 |
| CN(C(=O)c1ccno1)c1nnc(-c2cnccn2)s1 | 2 |
| Cc1occc1-c1nnc(SCC(=O)NCC2CCCO2)n1C (centres undefined) | 7 |
| Cc1cc(C(C)(C)C)cc(C)c1CC1=NCCN1 | 0 |
| CN(C)S(=O)(=O)c1ccc(Oc2ccc(S(=O)(=O)N(C)C)cc2)cc1 | 4 |
| Cc1ccnc(SCCn2c(N3CCN(Cc4ccccc4)CC3)nc3c2c(=O)[nH]c(=O)n3C)n1 | 0 |
| CCOc1ccc2nc(SCC#N)c(C#N)cc2c1 | 0 |
| OCc1nc(CO)n(Cc2ccccc2)n1 | 0 |
| CCCNC(=O)NC(C(=O)OC)C12CC3CC(CC(C3)C1)C2 (centres undefined) | 3 |
| CN1CCC(NC(=O)c2cccs2)CC1 | 2 |
| CCCOC(=O)c1[nH]c2c(c1C)C(=O)CC(c1ccc(OC)c(OC)c1)C2 (centres undefined) | 0 |
| Cc1ccc(-n2c(N)c(C(N)=O)sc2=S)cc1 | 6 |
| CCn1c(=N)n(CC(=O)C23CC4CC(CC(C4)C2)C3)c2ccccc21 | 0 |
| O=C(NCC(c1cccnc1)N1CCOCC1)c1cccs1 (centres undefined) | 0 |
| Cc1ccc2nc(NC(=O)C3CCN(S(=O)(=O)c4cccc5nsnc45)CC3)sc2c1 | 4 |
| COc1ccccc1N(CC(=O)Nc1cccnc1)S(C)(=O)=O | 5 |
| COc1ccc(OC)c(NC(=O)CCN2CCC(C)CC2)c1 | 0 |
| Cc1nn(C(=O)c2cc3sccc3[nH]2)c(C)c1C | 0 |
| c1ccc(C(Cc2nc(-c3ccccn3)no2)c2ccccc2)cc1 | 0 |
| COc1ccccc1-c1cc2nc(C)c(CCC(=O)NCc3ccco3)c(C)n2n1 | 0 |

| SMILES | inhibition [%] |
| --- | --- |
| Cc1c(NC(=O)c2ccc(COc3ccc4ccccc4c3)o2)c(=O)n(-c2ccccc2)n1C | 0 |
| CCOC(=O)c1cnc2c(OC)cccc2c1N1CCN(c2ccc(OC)cc2)CC1 | 0 |
| Cc1nc2sc(C(c3cccc(F)c3)N3CCC(C)CC3)c(O)n2n1 (centres undefined) | 0 |
| COc1ccc(S(=O)(=O)N2CCCC2C(=O)Nc2ccc(O)cc2)cc1 (centres undefined) | 0 |
| CCCCc1cc(=O)oc2cc(OCC(=O)N(CC)CC)c(Cl)cc12 | 0 |
| COC(=O)CCCCC(=O)C1C(=O)CC(C)(C)C(C(=O)OC)C1=O (centres undefined) | 0 |
| CN1CCN2c3ccccc3Cc3ccccc3C2C1 (centres undefined) | 0 |
| COc1ccccc1C(=O)Nc1ccc(S(=O)(=O)N2CCCC2)cc1 | 4 |
| CS(=O)(=O)N(CC(=O)N1CCCCCC1)c1ccccc1 | 8 |
| C=CCN1C(=O)C2(/C(=C(\O)c3ccc4c(c3)OCCO4)C(=O)C(=O)N2CCCOC)c2ccccc21 (centres undefined) | 0 |
| CC(=O)c1cc(-c2ccc(F)cc2)n(CCC(=O)Nc2cc(C)[nH]n2)c1C | 4 |
| Cc1nc2ccc(NC(=O)N3CCSCC3)cc2s1 | 1 |
| Cc1c2cnn(CC(=O)N3CCN(c4ncccn4)CC3)c(=O)c2c(C)n1Cc1ccc(F)cc1 | 0 |
| N#CC(C(=O)C1CCCCC1)c1nc2ccccc2[nH]1 (centres undefined) | 0 |
| Cc1ccccc1Cn1ccc(NC(=O)c2onc(C)c2Cl)n1 | 0 |
| C(/CCc1ccccc1)=N\n1cnnc1 | 8 |
| O=S(=O)(c1ccc(Br)s1)N1CCN(c2ccccc2)CC1 | 0 |
| CCOC(=O)C1C(=O)OC(C)(C)C1C(C)C(=O)c1ccc(OC)cc1 (centres undefined) | 0 |
| CCOC(=O)c1cccc(NC(=O)C2CCN(S(=O)(=O)c3cccs3)CC2)c1 | 0 |
